Measurements from PubChem BioAssay (NCI).
This is part of a sample that, as a whole, favours compounds with a hit. Of some 83,000 tested, about 20% had one in any assay.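 Step 1: grow cells in 96-well plates. Step 2: add test compound at a single concentration. Step 3: incubate 48 h. Step 4: record percent growth.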 The source made the active and inactive calls. The calls were made as follows: active = growth percent below 10; inactive = the rest.

How the values were obtained:
Experiment in all cases: NCI-60 one-dose screen, 48 h (100 = growth as untreated, 0 = no growth, -100 = all killed)
HCT-15 colon = settings: 10 µM unless noted
HT29 colon = settings: 10 µM unless noted
SNB-75 CNS = settings: 10 µM unless noted
SNB-19 CNS = settings: 10 µM unless noted
U251 CNS = settings: 10 µM unless noted
PC-3 prostate = settings: 10 µM unless noted
SK-MEL-5 melanoma = settings: 10 µM unless noted
UACC-62 melanoma = settings: 10 µM unless noted
LOX IMVI melanoma = settings: 10 µM
SK-MEL-28 melanoma = settings: 10 µM unless noted

Measured: growth

OCC1(CCCc2ccccc2)CCCN(c2nccc3ccccc23)C1 (stereo not given)
active: SK-MEL-5 melanoma -60%
inactive: HCT-15 colon 27.7% | HT29 colon 21.3% | SNB-75 CNS 40.5% | SNB-19 CNS 44.2% | U251 CNS 40.1% | PC-3 prostate 52.2% | UACC-62 melanoma 38.7% | LOX IMVI melanoma 35.8% | SK-MEL-28 melanoma 32.4%

O=C(CN1C(=O)/C(=C/c2ccccc2Cl)SC1=S)N1CCOCC1
inactive: HCT-15 colon 45% | HT29 colon 96.4% | SNB-75 CNS 109% | SNB-19 CNS 92.4% | U251 CNS 93.4% | PC-3 prostate 102% | SK-MEL-5 melanoma 98.9% | UACC-62 melanoma 83.2% | LOX IMVI melanoma 48.2% | SK-MEL-28 melanoma 98.8%

Cc1occc1C(=O)NN1C(=O)/C(=C/C=C/c2ccc([N+](=O)[O-])o2)SC1=S
inactive: SNB-19 CNS 12.6%
active: HCT-15 colon -75.5% | HT29 colon -57.2% | SNB-75 CNS -13.4% | U251 CNS -92.7% | PC-3 prostate 0.198% | SK-MEL-5 melanoma -96.7% | UACC-62 melanoma -91.9% | LOX IMVI melanoma -95.9% | SK-MEL-28 melanoma -73.2%

CC(C)C(C(=O)O)n1c(O)c(/C=C2/C=c3cc4c(cc3=NC2=O)OCO4)sc1=S (stereo not given)
inactive: HCT-15 colon 101% | HT29 colon 119% | SNB-75 CNS 101% | SNB-19 CNS 94.4% | U251 CNS 106% | PC-3 prostate 106% | SK-MEL-5 melanoma 103% | UACC-62 melanoma 89.2% | LOX IMVI melanoma 94% | SK-MEL-28 melanoma 110%

COc1ccc(NC(=O)[C@H](C)N)cc1C(=O)Nc1cccc(C2CC(=O)c3c(cc(OC)c(OC)c3OC)O2)c1 (stereo not given in full)
inactive: HCT-15 colon 83.9% | HT29 colon 109% | SNB-75 CNS 88.6% | SNB-19 CNS 91.5% | U251 CNS 93.1% | PC-3 prostate 72.4% | SK-MEL-5 melanoma 76.9% | UACC-62 melanoma 84.4% | LOX IMVI melanoma 89.2% | SK-MEL-28 melanoma 101%
